# Test results from PubChem BioAssay AID1508600 (Functional Genomics Laboratory (NCATS/FGL), 2020).
# Screen size: about 53,000 sequences; about 3,700 (7%) were called active. The full list was thinned out, with actives kept by preference. Values without a mark were called inactive.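 The calls were made as follows: active = gene knockdowns whose robust z-score for IL-1 alpha signal is at least 2 or at most -2, so actives lie on both sides; inactive = the rest.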
# Test: Components of the Cytosolic LPS Sensing Pathway: Gene Identification via Genome-wide siRNA Screen
# Details: RAW264.7 macrophages, IL-1a HTRF, actives lie on both sides, screened at 100 nM (by protocol), cells primed 5 h with Pam3CSK4 first
# Source text: Non-canonical inflammasome activation by cytosolic LPS is a critical component of the host response to Gram-negative bacterial infection, however we lack a comprehensive understanding of the cellular processes that control this pathway. Here we describe a genome-wide siRNA screen to identify genes regulating the mouse macrophage IL-1 alpha response to cytosolic LPS.
# RAW264.7 cells were maintained in complete DMEM media, comprising DMEM with 4.5 g/L glucose, 10% FBS (Gemini Bio-Products, West Sacramento, CA), 2 mM Glutamine (Lonza) and 20 mM HEPES (Lonza), hereafter complete DMEM.
# The RNAi screen was conducted in 384-well format using the Ambion Silencer Mouse Genome siRNA Library (#4391425), which consists of three unique, nonoverlapping, nonpooled siRNAs for each of 17,000 gene targets. siRNA reagents ([…]) were stamped into 384-well white flat-bottom microplates (Corning, 3570) using a Velocity11 VPrep liquid handling system (Agilent) integrated into a BioCel robotic platform (Agilent) in columns 1-22, leaving columns 23-24 empty for negative (Ambion, Negative control #1) and positive (mouse Casp4) controls, respectively. The median value of each plate's negative control column was used to normalize sample wells, and the positive control was used to assess transfection efficiency and assay performance.
# Lipofectamine RNAiMAX Transfection Reagent ([…]; Invitrogen) was added in […] serum-free, antibiotic-free media to plate wells using a Thermo Scientific Matrix WellMate and Microplate Stacker. Plates were incubated for 45 min at room temperature to allow for the sufficient formation of siRNA-lipid complexes. Cells were seeded at a density of 1x10^4 cells per well in 20 microL media containing 20% (vol/vol) FBS without antibiotics. The final concentration of siRNA in each well was 100 nM. Cells were cultured for 48h at 37 degrees C in 5% CO2 before addition of […] of TLR ligand Pam3CSK4 for 5 hours. The medium was then removed, replaced with […] growth media and cell were transfected with […] of LipidA and TransIT-TKO (Mirus) for 24 hour. At the end of the LipidA treatment, […] of supernatant was transferred to a 384 Greiner Bio-one non-binding low volume plate and […] of IL-1a HTRF reagent (Cisbio, 62MIL1APEH) was added and incubated at room temperature overnight. The plates were read on an EnVision plate reader (PerkinElmer). Cell viability was measured by adding 20ul Cell Titer Glo to the original plate and running a luminescence read on the EnVision. The quantified IL-1a signal for each siRNA gene-targeted well was divided by the median of the negative control wells and multiplied by 100 to achieve a negative control normalized value for each well/siRNA. This normalized value was then used to generate a robust z-score by first taking the log of each value and then by subtracting the median and dividing by the […].
row,Sequence,z-score
1,GGAAAUGUCUUAUGAUAACTT against Col5a1,0.194
2,GGACAAGAACUUAGUGAUGTT against Emc9,0.522
3,GGUACAGUGCAUCGACAUGTT against Eng,0.879
4,GGACAGACGUGCACUUAGATT against Garnl3,0.875
5,GGAUGGUUACUAUCAGACUTT against Exoc3,0.187
6,GGGUGAUAAGCAGUUAUACTT against Wdr75,1.33
7,GGCUAGUUUUCUCUUAAAUTT against Usp1,-3.12 (active)
8,GGUGCUCAGCAUGUUUGCUTT against Avpr1b,-1.06
9,GGACUUCAAGGAUAGUGAGTT against Osm,-1.13
10,GGCUUAUGUUUGCUUUGUUTT against Piwil1,0.0916
11,CCAGUACAGAUGUGUUAAATT against N4bp2l2,1.68
12,GCAGUACCGAGCAGCAGAATT against Acad10,-2.41 (active)
13,GGUGAACUUGAGGUCACACTT against Angpt4,0.134
14,GGGAUUGCAUGGUUAAACUTT against Nfam1,-0.901
15,GGCCAAUUCCAGUGAGAUGTT against Lgsn,-0.0795
16,GGGAGUCUGGUGGAUUGAUTT against Rln1,0.0253
17,CCCUCAGGACACGUUUUAGTT against Wdsub1,-2.14 (active)
18,GGCUCUGGCAGAAAUGGAUTT against Pex26,-0.0204
19,GCUUGAAGUCUCUUGCUGGTT against Nhlrc2,3.53 (active)
20,GCACUAGCAGGAUUCAUUGTT against Gabrb2,-1.25
21,GGAGGAGAGGUACAAGAUGTT against Pcyt2,-0.804
22,GGCAAUUCACUGUGAGUAATT against Mettl21a,-2.18 (active)
23,GGAAAGCAGGACAAAAGGCTT against Mettl18,0.346
24,CCGUUUUGUCUGAAUUCCCTT against 4930515G01Rik,-2.14 (active)
25,GGAAUACGGAUUGAUGGAGTT against Fli1,2.19 (active)
26,UACUAGCAGAUUAACCACCTT against H2bc4,-0.192
27,CCAUAAGUUUGAAGAAUCCTT against Glg1,1.45
28,CGAAUUUUGGAGAUGUAUGTT against Ddias,0.376
29,CGCUAUGGUUUCUCAGCUUTT against Myh4,-0.02
30,GGGAUACCCGGCGUAAUCUTT against Col4a2,1.31
